High-throughput results (PubChem BioAssay)
Not all results are given here.
aSyn 5UTR act – Activators via SNCA 5'UTR binding, MLPCN; AID 1814, 2009; alpha-synuclein 5'UTR reporter, activators screen; activity score, % (tested at 7.5 µM), hits read low; hit rate 7.1% among 300,000; in the data active = activity score below about -60%
The depositor's hits bear a star.

SMILES | aSyn 5UTR act
CC1(C)CC(CCNC(=O)CCl)(c2ccccc2)CCO1 (stereo not given) | -63*
COC(=O)c1cn(CCOc2ccccc2)c2ccccc12 | -153*
CC(C)C1COC(c2cccc3ccccc23)=N1 (stereo not given) | -115*
COc1ccc2cc(C(=O)N3CCc4ccccc43)[nH]c2c1 | -122*
O=C(COc1cccc2c1CCNC2=O)Nc1cccc(C(F)(F)F)c1 | -84*
CSc1ccc(N=Nc2c(C)[nH]n(C)c2=O)cc1 | -62*
CCn1nnnc1SCC(=O)Nc1ccc2c(c1)OCCO2 | -118*
Cc1ccc(NC(=O)Cc2cccs2)cc1Cl | -116*
N/C(=N\OC(=O)c1ccco1)c1ccccc1 | -275*
Nc1ccc(C(=O)N/N=C2\CCCc3c2[nH]c2ccccc32)cc1 | -73*
CCCSc1nsc(NC(=O)c2cccnc2OCC)n1 | -72*
Cn1cnc2cc(NC(=O)COc3ccccc3)ccc21 | -117*
Nc1ccc(OC(=O)Nc2ccc(O)cc2)cc1 | 91
Cc1ccc(O)c(-c2cc(-c3cccc(F)c3)n[nH]2)c1 | -96*
Cn1c(SCc2cccc(F)c2)nnc1-c1ccccn1 | -142*
O=C(c1ccco1)N1CCN(c2ncnc3c2oc2ccccc23)CC1 | -113*
Cc1ccccc1Nc1nc(N)nc(COC(=O)c2ccccc2)n1 | -198*
Cc1cc(C)n(-c2ccc(C(=O)Nc3sccc3C(N)=O)cc2)n1 | -139*
Cc1ccc(-c2nn3cnnc3c3ccccc23)cc1C | 64
Cn1c(SCc2ccccc2)nnc1-c1cccs1 | -147*
O=C(NCCc1c[nH]c2ccccc12)c1ccc(Cl)cc1 | -221*
O=C(O)c1ccc(N/N=C/c2ccc(F)c(F)c2)cc1 | -73*
Cc1cc(C)cc(C(=O)NC(=S)Nc2ccc(-c3cc4ccccc4oc3=O)cc2)c1 | 97
O=C(N/N=C\c1cn[nH]c1-c1ccccc1)c1cccnc1 | -67*
O=C(/C=C/c1c(F)cccc1Cl)c1ccc(O)cc1 | -115*
SMILES | aSyn 5UTR act
CC(=O)c1sc(NC(=O)c2cccs2)nc1C | -98*
CCC(=O)Nc1nc(-c2ccccc2)ns1 | -211*
COc1ccc(C(=O)Nc2cccc(-c3ccc(N4CCOCC4)nn3)c2)cc1 | -69*
O=C1N/C(=C/c2ccc(Br)s2)C(=O)N1c1ccccc1 | -81*
CCN(CC)c1ccc(C=N/C(C#N)=C(\N)C#N)cc1 | -138*
C=CCNc1nc(Cl)nc(Nc2ccccc2)n1 | -72*
COc1ccc(C(=O)/C=C/c2cn(CC(O)CN3CCN(C)CC3)c3ccccc23)cc1OC (stereo not given) | -62*
CCOC(=O)C1(Cc2cccc(OC)c2)CCCN(C(=O)c2ccc(OC)o2)C1 (stereo not given) | -126*
CCCC(=O)NC(c1cccs1)c1cc(Cl)c2cccnc2c1O (stereo not given) | 99
CCC(C)NC(=O)/C=C1\Sc2ccccc2NC1=O (stereo not given) | -74*
COc1cc(C2CC(=O)Nc3n[nH]c(-c4ccccc4)c32)cc(OC)c1OC (stereo not given) | -120*
N#CC1=C(N)N2C(=C(C#N)C1c1cccc(Br)c1)Nc1ccccc12 (stereo not given) | 60
Cc1cccc(NC(=O)c2cccc(NC(=O)Cc3cccs3)c2)c1 | -88*
CC(C)N(Cc1nccn1C)C(=O)CCc1nnc(CCCc2ccccc2)o1 | -120*
O=C(Nc1ccc2ncccc2c1)c1ccccc1Br | -297*
CC(=O)Cn1ncc(N2CCCCC2)c(Cl)c1=O | -80*
COCCN(CCOC)c1ncnc2c1cnn2-c1ccc(Cl)cc1 | -139*
CCCc1ccc2oc(C(=O)NCc3nnc(C)o3)c(C)c2c1 | -128*
O=C(NCCC1=CCCCC1)NC12CC3CC(CC(C3)C1)C2 | -118*
C/C(=C\c1ccccc1)C(=O)Nc1nccs1 | -121*
CC(=O)Oc1ccc(/C=N/NC(=S)Nc2ccccc2)cc1 | -149*
COc1ccc(N2CS(=O)(=O)/C(=C/N(C)C)C2=O)cc1 | -93*
COc1ccc(C(=O)CSc2nccn2C)cc1 | -80*
Nc1ccc(CCc2nc3ccccc3o2)cc1 | -126*
Cc1nc(N)sc1N=Nc1ccc(F)cc1 | -107*
SMILES | aSyn 5UTR act
O=C(N/N=C/c1cccnc1)c1cc(Br)ccc1O | -125*
O=C(Nc1ccc(-c2cn3ccsc3n2)cc1)C1CC1 | -159*
O=C(Nc1ccc2c(c1)OCO2)c1ccccc1 | -120*
CCOC(=O)/C(N=Nc1ccc2c(c1)OCO2)=C(\C)O | -123*
CCN(CC)CCN1C(=O)/C(=C\c2ccc(Cl)c([N+](=O)[O-])c2)SC1=Nc1ccc(OC)cc1 | 74
C/C(=N\N=C(/C)c1cccc(N)c1)c1cccc(N)c1 | -111*
COc1ccc(/C=C2\CCCC(C(=O)C(F)(F)F)=C2O)cc1 | -67*
CC(C)(C)SCCNC(=O)c1ccccc1 | -117*
COc1ccc(/C(N)=N/OC(=O)c2ccco2)cc1OC | -142*
O=C(OCc1nc2ccccc2s1)c1cccs1 | -197*
Cc1cccc(Nc2nnc(SCC(=O)NC(=O)Nc3ccc4c(c3)OCCO4)s2)c1 | -95*
O=S1(=O)C=C(Sc2nnc(-c3ccccc3)o2)c2ccccc21 | -118*
CC(C)(C)c1ccc(-c2nc(N)nc(N)n2)cc1 | -89*
COC(=O)C1CCCCN1C(=O)c1ccc2oc(Cc3ccccc3)nc2c1 (stereo not given) | -88*
O=C(NCCC1=CCCCC1)Nc1ccc2nsnc2c1 | -110*
Clc1cc(Cl)c2nc(N3CCCC3)sc2c1 | -103*
CC(=O)c1c(C)[nH]c(C(=O)OCc2ccccc2)c1C | -145*
COc1ccc(NC(=S)NC(=O)c2ccc(Br)o2)cc1 | -107*
COc1ccc(NC(=O)c2nc3nccc(C)n3n2)cn1 | -72*
COc1ccccc1Nc1nc(C)cs1 | -106*
C=CCn1c(C)cc(C(=O)CSc2nc3ccccc3o2)c1C | -137*
Cc1cc(C)c(C(=O)CN2C(=O)NC3(CCCCCC3)C2=O)cc1C | -72*
COc1cccc(C(=O)Nc2nnc(-c3ccccc3)s2)c1 | -224*
CCOC(=O)c1c2c(n(C)c1COC)C(=O)C(=O)c1ccc(Br)cc1-2 | 92
CC(C)(C)c1ccc(-c2noc(CCC(=O)Nc3cccnc3)n2)cc1 | 77
SMILES | aSyn 5UTR act
O=C(NC1CCCC1)c1cc2cc(Br)ccc2o1 | -139*
CC(C)c1ccc(/C=C/C2=NNC(=O)CC2)cc1 | 87
COc1ccc2oc(=O)c(C(=O)Nc3cccc(C(C)=O)c3)cc2c1 | -82*
CCOc1ccc(NC(=O)Nc2nnc(CC)s2)cc1 | -105*
CC(C)Oc1cccc(C(=O)NC(=S)Nc2cccnc2)c1 | -114*
O=c1sc(N2CCN(c3ccccc3F)CC2)nc2ccsc12 | -192*
Cc1cccc(-c2noc(CN(C)C(=O)c3ccco3)n2)c1 | -65*
Cc1cc(C(=O)COC(=O)C2=COCCO2)c(C)n1-c1ccc2c(c1)OCO2 | -134*
